Source: PubChem BioAssay AID2314 (National Center for Advancing Translational Sciences (NCATS), 2010)
Out of some 300,000 compounds screened, about 37,000 (12%) were called active. For the sample, actives were picked, then their nearest neighbours and some compounds at random. Unmarked numbers belong to inactive results. No stated cut-off is given here; in the data, active means max response mostly above about 13% (no sharp cut-off); inactive means mostly below about 14%.

Assay: Cycloheximide Counterscreen for Small Molecule Inhibitors of Shiga Toxin; further: read at 38.3 µM for the half of the compounds with a filed dose; 0% is about no effect
Conditions: cell reporter, cycloheximide protein synthesis inhibition counterscreen; hits give high values

**Q.** With `O=C(NC1C2CC3CC(C2)CC1C3)c1ccc(N2CCNCC2)c([N+](=O)[O-])c1` (configuration not stated) as the molecule, how does the max response read?
**A.** -2.96%

**Q.** Which max response does the source give for `CCOC(=O)COn1c(=O)c(-c2ccc(OCC)cc2)[n+]([O-])c2ccccc21` here?
**A.** 21.8% (active)

**Q.** With `C/C(=N/OC(=O)c1cccc(C(F)(F)F)c1)c1cnccn1` as the molecule, how does the max response read?
**A.** -2.87%

**Q.** With `CC/C(=N\NC(=O)c1c(C)nc2ccccn12)c1ccc(Cl)cc1` as the molecule, how does the max response read?
**A.** 6.12%

**Q.** Which max response does the source give for `O=C(c1ccccc1)N1N=C(c2ccccc2O)CC1c1ccc(Br)cc1` (configuration not stated) here?
**A.** 3.47%

**Q.** Which max response does the source give for `Cc1ccc(N2C(=O)CC(Sc3ncn[nH]3)C2=O)cc1` (configuration not stated) here?
**A.** -4.4%

**Q.** With `COC(CNC(=O)c1ccc2c(c1)ncn2-c1cc(C)cc(C)c1)OC` as the molecule, how does the max response read?
**A.** -5.14%

**Q.** Which max response does the source give for `CC(=O)n1cc([C@H]2C=C(C(=O)N3CCOCC3)O[C@@H](OCc3ccc(CO)cc3)C2)c2ccccc21` here?
**A.** -0.396%

**Q.** Which max response does the source give for `CCCCC(=O)Nc1nnc(S(=O)(=O)N(C)Cc2ccco2)s1` here?
**A.** 12%

**Q.** For `CCN1CCN(C(=O)Cn2nc(C)n3c(cc4c(OC)cccc43)c2=O)CC1`, which max response is on record?
**A.** 1.35%

**Q.** Which max response does the source give for `CSCCC(NC(=O)c1ccc(Cl)cc1Cl)C(=O)NNC(=O)c1csc(N2CCOCC2)n1` (configuration not stated) here?
**A.** 0.959%

**Q.** Which max response does the source give for `Cc1ccc(N2CCN(C3=NC(=O)/C(=C\c4cccs4)S3)CC2)cc1` here?
**A.** 3.49%

**Q.** With `COc1cccc2sc(Nc3nc(C)c(C(C)=O)s3)nc12` as the molecule, how does the max response read?
**A.** 16.2% (active)

**Q.** With `CC(C)OC(=O)C(C#N)c1nc2ccccc2nc1N1CCN(Cc2ccccc2)CC1` (configuration not stated) as the molecule, how does the max response read?
**A.** -2.37%

**Q.** Which max response does the source give for `Cc1ccc2nc(-c3cccc(Br)c3)cc(C(=O)Nn3cnnc3)c2c1` here?
**A.** 7.61%

**Q.** With `O=C(NCCc1ccccc1Cl)C1CCC(=O)N(CCCc2ccccc2)C1` (configuration not stated) as the molecule, how does the max response read?
**A.** -1.41%

**Q.** For `CCOC(=O)c1c(CC(C)C)csc1/N=C/C1=C(O)CCCC1=O`, which max response is on record?
**A.** -1.4%

**Q.** For `COc1ccc(COC(=O)c2n[nH]c3ccccc23)cc1F`, which max response is on record?
**A.** 67% (active)

**Q.** Which max response does the source give for `Cc1cc(NC(=O)Nc2ccc(Cl)cc2)n(-c2ccccc2)n1` here?
**A.** 1.95%

**Q.** Which max response does the source give for `COc1ccc(OC)c(-c2csc(-c3cccs3)n2)c1` here?
**A.** 30.2%

**Q.** Which max response does the source give for `COC(=O)C1CCN(CC(N)=O)CC1` here?
**A.** -5.67%

**Q.** Which max response does the source give for `CCOC(=O)N1CCN(C(=O)COc2ccc(Cl)cc2C)CC1` here?
**A.** -3.61%

**Q.** For `CCc1c2c(nc3ccc(O)cc13)-c1cc3c(c(=O)n1C2)COC(=O)[C@]3(O)CC`, which max response is on record?
**A.** -1.28%

**Q.** With `O=C(N/N=C\C1CC=CCC1)c1ccc(Br)o1` (configuration not stated) as the molecule, how does the max response read?
**A.** 29.4% (active)

**Q.** For `CC(=O)Oc1ccc(C)cc1N1C(=O)c2ccc(C(=O)O)cc2C1=O`, which max response is on record?
**A.** 6.31%

**Q.** For `CCC1C=C(c2ccccc2)C=CN=C1N(CC)CC` (configuration not stated), which max response is on record?
**A.** -0.252%

**Q.** For `CN1CCN(c2ccc(NC(=O)c3ccccc3)cc2)CC1`, which max response is on record?
**A.** 30.4% (active)

**Q.** With `Cc1ccc(S(=O)(=O)NC(=O)c2cccc(C)c2)cc1` as the molecule, how does the max response read?
**A.** 13.6%

**Q.** For `Cc1nc(N2CCCCC2)sc1C=O`, which max response is on record?
**A.** -2.42%

**Q.** With `CCSc1nc(C)c(CCOc2cccc(C)c2)c(=O)[nH]1` as the molecule, how does the max response read?
**A.** 1.14%

**Q.** Which max response does the source give for `CN(C)Cc1c(C(=O)N/N=C/c2ccccc2OCc2ccc(F)cc2)nnn1-c1nonc1N` here?
**A.** -5.05%

**Q.** For `CC(=O)Nc1nc(N(C)C)nc(N(C)C)n1`, which max response is on record?
**A.** 26.5% (active)

**Q.** For `CCOC(=O)c1cccc(NC(=O)CCc2nnc3ccc(N4CCOCC4)nn23)c1`, which max response is on record?
**A.** 0.592%

**Q.** With `Cc1ccc(Nc2nc(-c3ccc(O)cc3O)cs2)nc1` as the molecule, how does the max response read?
**A.** 50.9% (active)

**Q.** Which max response does the source give for `Cc1ccc(Nc2nc(CSc3nnc(-c4ccncc4)n3-c3ccccc3C)cs2)cc1` here?
**A.** 6.52%

**Q.** For `COc1cc(C(=O)N[C@@H](C)C(=O)NCc2ccco2)cc(OC)c1OC`, which max response is on record?
**A.** -1.35%

**Q.** For `COc1ccccc1C(=O)N1CCN=C1SCc1cccnc1`, which max response is on record?
**A.** 0.58%

**Q.** For `COc1ccc(N(Cc2cc3cc(OC)ccc3[nH]c2=O)S(C)(=O)=O)cc1`, which max response is on record?
**A.** -1.64%

**Q.** Which max response does the source give for `CCOC(=O)c1c(C)[nH]c(C(=O)COc2ccc3c(c2)OCO3)c1C` here?
**A.** 18%

**Q.** With `OCC1(Cc2ccccc2C(F)(F)F)CCN(Cc2ccncc2)CC1` as the molecule, how does the max response read?
**A.** 0.237%

**Q.** Which max response does the source give for `O=C(Cn1c(=S)nc2ccccn21)N1CCc2ccccc2C1` here?
**A.** 22.4% (active)

**Q.** Which max response does the source give for `Cc1ccccc1NC(=O)CCNS(=O)(=O)c1ccc2[nH]c(=O)oc2c1` here?
**A.** -2.26%

**Q.** With `CC(C)(O)C#Cc1ccc(CN2CCC(CO)(CCc3ccccc3)CC2)cc1` as the molecule, how does the max response read?
**A.** -2.91%

**Q.** With `COc1cc(Nc2nc3ccc(Cl)cc3n3cnnc23)cc(OC)c1OC` as the molecule, how does the max response read?
**A.** -8.65%

**Q.** Which max response does the source give for `O=C(CN(c1cc(C(F)(F)F)ccc1Cl)S(=O)(=O)c1ccccc1)NCc1cccnc1` here?
**A.** -4.73%

**Q.** For `CC(C)(C)NC(=O)C(=O)NN=C1CCCCCCC1`, which max response is on record?
**A.** 17.4%

**Q.** For `O=S(=O)(Cc1noc(-c2ccc(OC(F)(F)F)cc2)n1)c1ccc(F)cc1`, which max response is on record?
**A.** 22.3% (active)
